In the supplement of paper PMC9588786:
Where “and” joins values, the source holds several entries; their conditions need not be identical. Equal values may be shown once. ± gives the standard deviation of the averaged measurements.

tested on: HT-1080; test: relative cell viability with RSL3 co-treatment (fraction of control); higher = stronger protection from RSL3-induced ferroptosis (higher viability); conditions: 10 µM
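Note: viability read as CCK-8 absorbance at 450 nm in cells co-exposed to the GPX4 inhibitor RSL3, relative to a 0.01% DMSO vehicle control.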

First: C=CC(=O)Nc1cccc(Oc2nc(Nc3ccc(N4CCN(C)CC4)cc3OC)ncc2Cl)c1
Second: C=CC(=O)Nc1ccc(CN2C(=O)N(c3cc(OC)cc(OC)c3)Cc3cnc(Nc4ccc(N5CCN(C)CC5)cc4)nc32)cc1
The relative cell viability of the first is higher: 0.927 ± 0.04 for the first, 0.56 ± 0.01 for the second.

First: O=C(Nc1ccc(-c2ccnc(Nc3ccc(N4CCOCC4)cc3)n2)cc1)C1CCCN1 (stereo not drawn)
Second: Oc1cccc(-c2nc(N3CCOCC3)c3oc4ncccc4c3n2)c1
The relative cell viability of the first is lower: 0.443 ± 0.1 for the first, 0.75 ± 0.044 for the second.

Going from `O=C(Nc1ccccc1C(=O)NC1CCCCNC1=O)c1cc2ccccc2s1` (stereo not drawn) to `N#CC1(c2ccc(NC(=O)c3cccnc3NCc3ccncc3)cc2)CCCC1` [Apatinib], the relative cell viability falls from 0.803 ± 0.011 to 0.643 ± 0.046.

Compared with `COc1cc2ncnc(Nc3ccc(F)c(Cl)c3)c2cc1NC(=O)/C=C/CN1CCCCC1`, `C=CC(=O)Nc1ccc2ncnc(Nc3ccc(OCc4cccc(F)c4)c(Cl)c3)c2c1` is higher in relative cell viability: 0.61 ± 0.046 for the first, 1.01 ± 0.01 for the second.

`COCCOc1ccc2c(c1)ncn2-c1ccc2cccc(N3CCC(N)CC3)c2n1` and `Cc1ccc(NC(=O)c2ccc(CN3CCN(C)CC3)cc2)cc1Nc1nc(-c2cccnc2)cs1` [Masitinib (AB1010)] are within error of each other in relative cell viability: 0.82 ± 0.056 for the first, 0.67 ± 0.12 for the second.

First: CN1CCN(c2ccc3nc(-c4c(N)c5c(F)cccc5[nH]c4=O)[nH]c3c2)CC1 [Dovitinib (TKI-258, CHIR-258)]
Second: CCc1cccc(CC)c1NC(=O)N1Cc2[nH]nc(NC(=O)c3ccc(N4CCN(C)CC4)cc3)c2C1
The relative cell viability of the first is higher: 0.827 ± 0.1 for the first, 0.53 ± 0.087 for the second.

Compared with `CC(C)(C)c1cc(/C=C(\C#N)C(N)=S)cc(C(C)(C)C)c1O` [Tyrphostin AG 879], `N#C/C(=C\c1ccc(O)c(O)c1)C(=O)NCc1ccccc1` [AG-490 (Tyrphostin B42)] is lower in relative cell viability: 0.69 ± 0.017 for the first, 0.55 ± 0.12 for the second.

First: CN(C)CCCn1cc(C2=C(c3c[nH]c4ccccc34)C(=O)NC2=O)c2ccccc21
Second: CN(C)Cc1cccc(N/C(=C2\C(=O)Nc3cc(C(N)=O)ccc32)c2ccccc2)c1
The relative cell viability of the first is higher: 0.837 ± 0.045 for the first, 0.627 ± 0.045 for the second.

First: Cc1ccc(C(=O)Nc2cccc(C(F)(F)F)c2)cc1Nc1nc(-c2cccnc2)nc2c1cnn2C
Second: CC1=C(C(=O)Nc2cc3cn[nH]c3cc2F)C(c2ccc(C(F)(F)F)cc2)CC(=O)N1 (stereo not drawn)
The relative cell viability of the first is lower: 0.473 ± 0.23 for the first, 0.883 ± 0.084 for the second.

Compared with `COc1cccc(-n2c(=O)[nH]c3cc(Cl)n(-c4ccc(-c5cccc(OC)c5O)cc4)c3c2=O)c1`, `COc1cc2nccc(Oc3ccc(NC(=O)Nc4cc(C)on4)c(Cl)c3)c2cc1OC` [Tivozanib (AV-951)] is lower in relative cell viability: 0.807 ± 0.081 for the first, 0.23 ± 0.11 for the second.

First: COc1ccc(CNC(=O)Nc2ncc([N+](=O)[O-])s2)cc1
Second: COc1ccc(Cl)cc1NC(=O)Nc1cc(C)nc2ccccc12
The relative cell viability of the first is lower: 0.45 ± 0.03 for the first, 0.71 ± 0.017 for the second.

`OCCn1cc(-c2ccc3c(c2)CC/C3=N\O)c(-c2ccncc2)n1` and `COc1ccc(-c2cc3c(C)nc(N)nc3n([C@H]3CC[C@H](OCCO)CC3)c2=O)cn1` are within error of each other in relative cell viability: 0.687 ± 0.13 for the first, 0.597 ± 0.16 for the second.

`CCN(CC)CCCC(C)Nc1nc(C)cc(Nc2ccc3nc(C)cc(N)c3c2)n1` (stereo not drawn) and `CCN(CC)CCCC(C)Nc1ccnc2cc(Cl)ccc12` (stereo not drawn) [Chloroquine Phosphate] are within error of each other in relative cell viability: 0.583 ± 0.15 for the first, 0.817 ± 0.12 for the second.

`O=C1NC(=O)C(=Cc2ccc(-c3ccc(F)cc3)o2)S1` (stereo in doubt) and `O=C1NC(=O)/C(=C/c2ccc(-c3ccc(F)cc3O)o2)S1` are within error of each other in relative cell viability: 0.887 ± 0.11 for the first, 0.75 ± 0.052 for the second.

Compared with `Cc1[nH]c(/C=C2\C(=O)Nc3ccccc32)c(C)c1CCC(=O)O` [Orantinib (TSU-68, SU6668)], `Cc1[nH]c(/C=C2\C(=O)Nc3ccc(S(=O)(=O)Cc4c(Cl)cccc4Cl)cc32)c(C)c1C(=O)N1CCC[C@@H]1CN1CCCC1` is lower in relative cell viability: 0.903 ± 0.057 for the first, 0.19 ± 0.046 for the second.

`Cc1cc(F)c(Nc2ncnc3cc(OCc4ccccc4)ccc23)cc1O` and `O=C1NC(=O)C(c2ccccc2[N+](=O)[O-])=C1Nc1ccc(O)c(Cl)c1` are within error of each other in relative cell viability: 0.797 ± 0.021 for the first, 0.847 ± 0.031 for the second.

`CS(=O)(=O)c1cccc(CNc2nc(Nc3ccc4c(c3)CCC(=O)N4)ncc2C(F)(F)F)c1` and `Cc1nc(NC(=O)N2CCC[C@H]2C(N)=O)sc1-c1ccnc(C(C)(C)C(F)(F)F)c1` [Alpelisib (BYL719)] are within error of each other in relative cell viability: 0.91 ± 0.085 for the first, 0.827 ± 0.015 for the second.

Going from `Cc1ccc2nc(NCCN)c3ncc(C)n3c2c1` to `COc1cc(Nc2c(C#N)cnc3cc(OCCCN4CCN(C)CC4)c(OC)cc23)c(Cl)cc1Cl` [Bosutinib (SKI-606)], the relative cell viability rises from 0.703 ± 0.015 to 0.867 ± 0.035.

With `Cn1sc(=O)n(Cc2ccccc2)c1=O` the relative cell viability was 0.887 ± 0.11.

For `CN(c1ncccc1CNc1nc(Nc2ccc3c(c2)CC(=O)N3)ncc1C(F)(F)F)S(C)(=O)=O`, the relative cell viability was 0.763 and 0.527.
